Assay outcomes as filed in PubChem.
TDP1 cell noCPT – qHTS for Inhibitors of human tyrosyl-DNA phosphodiesterase 1 (TDP1): qHTS in cells in absence of CPT | DT40 Tdp1-/- hTDP1 cells, no CPT, ATP luminescence, 48 h | 420,000 tested, 15% active | Potency, µM (series often up to 46.2 µM), for the others: top-dose activity change, negative = growth inhibition, hits mostly inhibitors; note: potency is the fitted concentration of half-maximal effect; nearly all actives have a fitted effect of over 55% in size
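Growth kinetics read by CellTiter-Glo luminescence after ≥48 hr at 37 °C. Cells: DT40 Tdp1-/- stably carrying human TDP1, 400 per well, compound exposure in the absence of CPT (DMSO vehicle).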
HT1080-NT tox – qHTS for induction of synthetic lethality in tumor cells producing 2HG: qHTS for the HT-1080-NT fibrosarcoma cell line. HT-1080-NT fibrosarcoma viability, CellTiter-Glo ATP luminescence, 48 h. Potency, µM (titrated, usually from 46.1 µM), for inactives: at the top dose activity, negative = less viability, hits mostly cytotoxic. 360,000 tested, 1.6% active. AID 686970, 2013;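 note: NT is the 2HG producing partner of a matched IDH1 knockdown line; potency is the fitted concentration of half-maximal effect; 0% = DMSO-treated cells and -100% = media-only wells without cells; nearly all actives have a fitted effect of over 55% in size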
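Viability by CellTiter-Glo luminescence after 48 h compound exposure at 37C of HT-1080-NT cells (750/well, RPMI, 5% FBS). % activity scaled between DMSO wells and medium-only wells, then curve-fitted and categorized by curve class.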
TDP1 cell CPT – qHTS for Inhibitors of human tyrosyl-DNA phosphodiesterase 1 (TDP1): qHTS in cells in presence of CPT | chicken DT40 Tdp1-/-;hTDP1 cells + 20 nM CPT, ATP luminescence, 48 h | Potency, µM (top dose mostly 46.2 µM), without a hit: at the top dose activity change, negative = growth inhibition, actives largely listed as inhibitors | 420,000 tested, 12% active | AID 686979, 2013; note: potency is the fitted concentration of half-maximal effect; nearly all actives have a fitted effect of over 55% in size
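Cell growth measured by CellTiter-Glo luminescence after a minimum 48 h, 37 C compound exposure with 20 nM CPT in Tdp1-knockout DT40 cells stably expressing hTDP1, seeded 400/well; qHTS titration format.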
IL-1B inflam inh – qHTS for Inhibitors of Inflammasome Signaling: IL-1-beta AlphaLISA Primary Screen. THP-1 LPS/ATP IL-1B secretion, AlphaLISA, 16 h; hits give low values. activity change, % at 57.5 µM. 360,000 tested, 4.7% active. AID 743279, 2014; in the data active = activity change below about -50%; inconclusive = mostly about -30% to -49%
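THP-1 cells pretreated 1 hr with compounds (up to 57.5 uM final), then stimulated with LPS (250 ng/mL final) plus ATP (1.25 mM final); secreted IL-1B measured by AlphaLISA after 16 hr, decreased signal indicating inhibition.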
HT1080 IDH1KD tx – qHTS for induction of synthetic lethality in tumor cells producing 2HG: qHTS for the HT-1080-IDH1KD cell line; HT-1080 IDH1 knockdown viability, ATP luminescence, 48 h; Potency, µM (top dose mostly 46.1 µM), for inactives: at the top dose activity, negative = toxicity, most hits filed as cytotoxic; 360,000 tested, 2% active;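 note: potency is the fitted concentration of half-maximal effect; 0% = DMSO wells and -100% = cell-free medium wells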
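Cytotoxicity counter-line: IDH1KD HT-1080, 48 h, CellTiter-Glo. Curves classed by r2, magnitude and activity.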
ELG1 repair inh – qHTS screen for small molecules that inhibit ELG1-dependent DNA repair in human embryonic kidney (HEK293T) cells expressing luciferase-tagged ELG1 | HEK293T ELG1-luciferase reporter, luminescence, 16 h; DNA damage induced by 5-fluorouridine | Potency, µM (titrated, usually from 46.1 µM), without a hit: at the highest dose activity change, negative = inhibition, actives largely listed as inhibitors | 330,000 tested, 2.3% active | AID 504467, 2011; note: potency is the fitted concentration of half-maximal effect; nearly all actives have a fitted effect of over 55% in size
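5-Fluorouridine DNA damage + compound/DMSO, 2,000 cells/well, 16 h, 37 °C/5% CO2. ONE-Glo, 30 min RT, luminescence. Readout = decrease in reporter signal.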
* hit, by the source's call; ? = inconclusive; . = not tested or not shown; [ ] = another dose, or the depositor's remark. Most compounds without a hit are left out; they make up all but 19% or so of the library. Unless noted, calls come from the whole dose curve; as a rule, active = well fitted curve in the direction sought with a large enough effect; inconclusive = small, poorly fitted or top-dose-only effect, or another doubt; inactive = no such curve, though single readings can be large; an effect the other way counts as inactive or inconclusive. Unless noted, % is set by controls: 0 for no effect and ±100 for the full control effect.

SMILES	TDP1 cell noCPT	HT1080-NT tox	TDP1 cell CPT	IL-1B inflam inh	HT1080 IDH1KD tx	ELG1 repair inh
Cc1cc(C(O)c2ncc(-c3ccccc3C)[nH]2)ccc1F (stereo not given)	?	0%	?	-3	3%	.
CCn1c(CNC(=O)Cc2ccc(OC)cc2)nnc1SCC(=O)c1ccc(Br)cc1	?	2%	-18%	29	-10%	-9%
O=C(Nc1ccccc1)c1cc(C2CCCCN2C(=O)c2ccc3c(c2)CCO3)on1 (stereo not given)	18µM*	14%	23µM*	-7	3%	.
Cc1ccc(C(=O)NCc2cccnc2)cc1S(=O)(=O)Nc1ccccc1	-16%	-8%	-1%	16	-11%	-9%
CCc1ccccc1Nc1nn2c(=O)c3ccc(C(=O)NC(C)c4ccccc4)cc3nc2s1 (stereo not given)	15µM*	.	15µM*	.	.	.
C=CCn1c(SCC(=O)c2cccs2)nnc1-c1cccc(OC)c1	-25%	?	-13%	16	-25%	16%
Cc1cccc2cc3c(nc12)SC(=NCC1CCCO1)N(Cc1ccco1)C3 (stereo not given)	23µM*	5.8µM*	?	-100*	10µM*	?
Cc1cccc(NC(=O)/C(C#N)=C/c2ccccc2Cl)n1	12%	2%	?	7	3%	2%
CC(=O)Nc1ccc(Nc2cc(C)nc3c(-c4ccccc4)cnn23)cc1	16µM*	15µM*	?	-21	13µM*	?
CC(=O)N1CCc2cc(Br)cc(S(=O)(=O)CCC(=O)N3CCN(c4ccccc4)CC3)c21	-4%	.	2%	.	.	.
Cc1ccccc1-c1nnc(CN2CCN(c3ccccn3)CC2)o1	-15%	.	-16%	.	.	.
COc1ccccc1-n1c(=O)oc2ccc(Cl)cc2c1=O	16µM*	2.9µM*	?	-20	2.9µM*	-15%
COc1ccccc1C(=O)Nc1ccc(NC(=O)c2ccco2)cn1	21µM*	18%	?	?	3%	?
COc1ccc(Cl)cc1Nc1cc(C)nc2nc(-c3ccccc3C)nn12	-5%	.	6%	.	.	.
COc1cccc(C(=O)n2nc(-c3cccnc3)nc2NCc2ccc(F)cc2)c1	?	.	-18%	.	.	.
CC1(C)C(=O)Nc2ccccc2N1C(=O)COC(=O)c1cccnc1Cl	2%	12%	2%	9	8%	-7%
OCC[C@H]1C[C@H](O)[C@@H](O)[C@@]2(CCc3ccccc3O2)O1	-9%	10%	-3%	15	11%	?
CCC1C(=O)Nc2nc(-c3ccccc3)c(-c3ccccc3)n2N=C1C (stereo not given)	23µM*	-1%	21µM*	-11	-1%[9.24 µM]	-4%
CCc1cccc(C)c1NC(=O)c1cc(S(=O)(=O)N2CCN(c3ccccc3)CC2)ccc1F	9.2µM*	.	16µM*	.	.	.
COc1ccc(NC(=O)CSc2ccc3c(c2)OCCO3)cc1OC	?	5%	21µM*	5	0%	-11%
CCc1nnc(NC(=O)c2ccc(S(=O)(=O)N3CCc4ccccc4C3)cc2)s1	?	15%	?	14	16%	1%
CCN1C[C@@H]2[C@@H]3C(=O)N(C)C(=O)[C@@H]3[C@](C)(C1=O)N2C(=O)c1ccc(Cl)c(Cl)c1	-8%	5%	-12%	7	14%	.
COc1ccc(C(=O)CC(C(=O)O)c2ccc(OC)c(OC)c2)cc1OC (stereo not given)	-7%	-1%	1%	-26	0%	.
CCOC(=O)c1c(C)n(-c2ccccc2)c2ccc(OC(=O)COc3ccccc3)cc12	-14%	.	?	.	.	.
Oc1c(C(c2ccccc2)N2CCOCC2)sc2nc(-c3ccco3)nn12 (stereo not given)	-10%	.	-1%	.	.	.
SMILES	TDP1 cell noCPT	HT1080-NT tox	TDP1 cell CPT	IL-1B inflam inh	HT1080 IDH1KD tx	ELG1 repair inh
CC(C)NC(=O)N1c2ccccc2Sc2ccccc21	?	?	?	-6	?	-22%
COc1ccc(CN2CSC(=S)N(Cc3ccc(OC)cc3)C2)cc1	15µM*	-3%	4.6µM*	0	0%	-28%
Cc1ccc2c(c1)N(C(=O)CCC(=O)NCC(C)c1ccccc1)CC(C)O2 (stereo not given)	?	17%	?	-6	7%	-5%
COc1ccc(NC(C)=O)cc1S(=O)(=O)Nc1ccc(OCc2ccccc2)cc1	15µM*	-20%	16µM*	10	-20%	?
Cn1cnc2c(=O)oc3ccc(S(=O)(=O)Nc4ccc(F)cc4)cc3c21	-10%	.	-7%	.	.	.
Brc1ccc(-n2cc(-c3ccccc3)c3c(NN4CCOCC4)ncnc32)cc1	?	2%	18µM*	6	-5%	-2%
O=C(CSC1=N/C(=C/c2ccco2)C(=O)N1c1ccc(OC(F)F)cc1)NC1CCS(=O)(=O)C1 (stereo not given)	-27%	0%	1%	?	-2%	-4%
Cn1nc(CC(=O)NCc2ccc(C(F)(F)F)cc2)c2ccccc2c1=O	10µM*	?	29µM*	0	?	?
Cn1c(/C=C/c2ccc(Br)cc2)c([N+](=O)[O-])c(=O)n(C)c1=O	12µM*	?	8.2µM*	-103*	13µM*	?
Cc1nc(CS(=O)(=O)c2ccccc2)cc(N2CCOCC2)n1	9.2µM*	-4%	9.2µM*	46	-5%	?
COc1ccc(NC(=O)c2ccco2)cc1NC(=O)c1cccc(F)c1	?	2%	-23%	-6	0%	-2%
COc1ccc(C2=C(C)C(N3CCC(C(=O)NCc4ccco4)CC3)=NS2(=O)=O)cc1	?	.	-28%	.	.	.
COc1ccccc1OCCn1c(=S)[nH]c2ccccc21	?	-27%	18µM*	11	?	-16%
